# Assay results taken from PubChem BioAssay (Tox21).
# Values joined by “and” are separate entries in the source; they are usually repeats but may differ in a detail not shown here. Equal entries are not always repeated. Inconclusive results are not listed. Where a call stands in place of a potency, no number is given. Some compounds were tested as several samples or in several runs, with calls that do not always agree. Active and inactive are the calls of the source. Calls come from the whole dose curve; as a rule, active = well fitted curve in the direction sought with a large enough effect in the repeat runs; inconclusive = weak or mixed curves; inactive = no such curve, though single readings can be large; an effect the other way counts as inactive or inconclusive.
# Legend:
# [1] = Human pregnane X receptor (PXR) small molecule agonists, qHTS cell viability counter screen (AID 1346977); note: nearly all actives have a fitted effect of over 50% in size; note: potency is the fitted concentration of half-maximal effect
# Summary of the method: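 Fluorescence read-out (CellTiter-Fluor) of viability in PXR-Luc HepG2 cells, multiplexed with the luciferase agonist read. Compounds in DMSO added after 5hr plating; 24hr total exposure at 37C, 5% CO2.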
# [2] = Caspase-3/7 induction in HepG2 cells by small molecules, qHTS assay (AID 1346978); note: nearly all actives have a fitted effect of over 15% in size
# Summary of the method: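 Wild-type HepG2 cells (2,000/well) were settled 5 h at 37 C, 5% CO2, then exposed to compounds in DMSO for 17 h. Caspase-3/7 activity was read by luminescence 30 min after adding Caspase-Glo 3/7 reagent at room temperature.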
# [3] = Caspase-3/7 induction in CHO-K1 cells by small molecules, qHTS cell viability counter screen (AID 1346979); note: nearly all actives have a fitted effect of over 35% in size; note: potency is the fitted concentration of half-maximal effect
# Summary of the method: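 CHO-K1 wt, 1,500 cells/well; 5hr pre-incubation 37C/5% CO2; compound pin transfer (DMSO); 16hr exposure; CellTiter-Fluor added, 1hr, fluorescence read.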
# [4] = Caspase-3/7 induction in CHO-K1 cells by small molecules, qHTS assay (AID 1346980); note: nearly all actives have a fitted effect of over 15% in size
# Summary of the method: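 Wild-type cells were seeded at 1,500 per well and settled 5 hr at 37 C, 5% CO2, then exposed to DMSO-dissolved compounds for 17 hr. Caspase-Glo 3/7 reagent was added, and luminescence was read after 30min at room temperature.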
# [5] = Caspase-3/7 induction in HepG2 cells by small molecules, qHTS cell viability counter screen (AID 1346981); note: series mostly up to about 92 µM; nearly all actives have a fitted effect of over 30% in size
# Summary of the method: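 Viability determined by CellTiter-Fluor fluorescence in HepG2 wells also used for the luminescent Caspase-Glo 3/7 read. Compounds were present for 16 hr at 37 C, 5% CO2 before reagent addition.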
# [6] = target: Nuclear receptor subfamily 1 group I member 2 (Homo sapiens) (UniProt O75469); assay: Human pregnane X receptor (PXR) small molecule agonists, qHTS assay (AID 1346982); note: nearly all actives have a fitted effect of over 35% in size; note: potency is the fitted concentration of half-maximal effect
# Sequence of Nuclear receptor subfamily 1 group I member 2 (Homo sapiens) (O75469 whole entry, looked up): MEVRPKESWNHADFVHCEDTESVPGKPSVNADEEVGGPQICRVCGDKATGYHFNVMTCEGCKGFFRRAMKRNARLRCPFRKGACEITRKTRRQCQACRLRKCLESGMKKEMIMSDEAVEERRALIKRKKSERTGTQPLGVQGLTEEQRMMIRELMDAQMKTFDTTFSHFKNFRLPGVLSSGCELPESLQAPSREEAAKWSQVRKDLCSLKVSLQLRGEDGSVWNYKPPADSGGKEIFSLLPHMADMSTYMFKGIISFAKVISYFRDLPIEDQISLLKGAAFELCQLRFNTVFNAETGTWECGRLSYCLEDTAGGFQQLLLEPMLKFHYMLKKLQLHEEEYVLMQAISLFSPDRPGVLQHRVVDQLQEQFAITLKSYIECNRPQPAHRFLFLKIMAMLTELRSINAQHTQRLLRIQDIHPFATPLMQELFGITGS
# Summary of the method: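 Compound-induced hPXR transactivation of a CYP3A4 luciferase reporter was scored in HepG2 PXR-Luc cells over 24 hr at 37 C, 5% CO2, by luminescence.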
# [7] = target: Cytochrome P450 2D6 (Homo sapiens) (UniProt P10635); assay: Cytochrome P450 Family 2 Subfamily D Member 6 (CYP2D6) small molecule antagonists: luciferase reporter qHTS assay (AID 1671196); note: series mostly up to about 120 µM; nearly all actives have a fitted effect of over 50% in size
# Sequence of Cytochrome P450 2D6 (Homo sapiens) (P10635 whole entry, looked up): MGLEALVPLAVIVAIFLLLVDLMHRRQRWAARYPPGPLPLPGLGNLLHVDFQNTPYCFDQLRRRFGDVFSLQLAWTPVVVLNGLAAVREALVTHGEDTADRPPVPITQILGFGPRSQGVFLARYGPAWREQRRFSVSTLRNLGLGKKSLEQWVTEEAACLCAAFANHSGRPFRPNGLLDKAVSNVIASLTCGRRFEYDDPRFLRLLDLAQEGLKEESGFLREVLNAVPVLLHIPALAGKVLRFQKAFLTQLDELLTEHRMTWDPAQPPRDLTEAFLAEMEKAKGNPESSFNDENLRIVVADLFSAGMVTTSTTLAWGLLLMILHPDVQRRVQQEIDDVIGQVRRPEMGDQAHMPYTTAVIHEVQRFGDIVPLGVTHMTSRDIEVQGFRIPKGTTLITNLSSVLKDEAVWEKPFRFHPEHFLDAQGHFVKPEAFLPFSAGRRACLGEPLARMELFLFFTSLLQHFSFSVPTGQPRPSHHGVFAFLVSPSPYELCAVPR
# Summary of the method: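 Each well received CYP2D6 with its proluciferin substrate and chemical, sat 10 min, then got NADPH regeneration solution for 1 h at room temperature. Luminescence in RLU served as the activity measure.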
# [8] = target: Cytochrome P450 2C19 (Homo sapiens) (UniProt P33261); assay: Cytochrome P450 Family 2 Subfamily C Member 19 (CYP2C19) small molecule antagonists: luciferase reporter qHTS assay (AID 1671197); note: nearly all actives have a fitted effect of over 65% in size; note: potency is the fitted concentration of half-maximal effect
# Sequence of Cytochrome P450 2C19 (Homo sapiens) (P33261 whole entry, looked up): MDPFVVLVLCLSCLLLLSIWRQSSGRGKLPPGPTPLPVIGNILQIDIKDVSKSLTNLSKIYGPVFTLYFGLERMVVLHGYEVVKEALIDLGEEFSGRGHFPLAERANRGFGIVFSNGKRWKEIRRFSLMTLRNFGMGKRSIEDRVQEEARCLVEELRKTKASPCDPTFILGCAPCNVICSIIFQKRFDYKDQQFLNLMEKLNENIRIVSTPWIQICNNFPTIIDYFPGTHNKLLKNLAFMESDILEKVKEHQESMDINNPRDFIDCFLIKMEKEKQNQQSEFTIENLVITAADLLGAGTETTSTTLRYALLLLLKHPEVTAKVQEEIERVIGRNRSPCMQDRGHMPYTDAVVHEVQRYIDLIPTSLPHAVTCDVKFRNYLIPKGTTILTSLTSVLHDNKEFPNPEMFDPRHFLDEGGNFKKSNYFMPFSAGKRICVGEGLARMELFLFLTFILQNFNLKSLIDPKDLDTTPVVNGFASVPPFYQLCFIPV
# Summary of the method: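 First, compounds are pinned into enzyme-substrate mix and held 10 min at room temperature. Second, NADPH regeneration solution is added and plates incubate 1 h at 37C. Third, detection reagent is added and luminescence read after 20 min.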
# [9] = target: Cytochrome P450 2C9 (Homo sapiens) (UniProt P11712); assay: Cytochrome P450 Family 2 Subfamily C Member 9 (CYP2C9) small molecule antagonists: luciferase reporter qHTS assay (AID 1671198); note: nearly all actives have a fitted effect of over 50% in size; note: potency is the fitted concentration of half-maximal effect
# Sequence of Cytochrome P450 2C9 (Homo sapiens) (P11712 whole entry, looked up): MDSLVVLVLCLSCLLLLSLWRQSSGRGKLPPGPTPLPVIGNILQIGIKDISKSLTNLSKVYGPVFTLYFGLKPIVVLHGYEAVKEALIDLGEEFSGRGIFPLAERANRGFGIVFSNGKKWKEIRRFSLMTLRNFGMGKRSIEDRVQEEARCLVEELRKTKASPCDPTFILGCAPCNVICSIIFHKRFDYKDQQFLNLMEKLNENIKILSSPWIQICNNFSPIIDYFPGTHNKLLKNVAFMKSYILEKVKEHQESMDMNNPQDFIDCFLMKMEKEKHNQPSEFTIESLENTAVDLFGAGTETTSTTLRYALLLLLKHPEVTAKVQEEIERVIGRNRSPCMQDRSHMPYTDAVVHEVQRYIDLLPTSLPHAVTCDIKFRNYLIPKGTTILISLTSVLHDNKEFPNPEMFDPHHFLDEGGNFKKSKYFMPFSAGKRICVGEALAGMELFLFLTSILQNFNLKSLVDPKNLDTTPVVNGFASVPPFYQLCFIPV
# Summary of the method: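 CYP2C9 activity was measured with a P450-Glo proluciferin substrate. Enzyme–substrate mix was held with compound for 10 min at room temperature, then NADPH regeneration solution was added for 1 h at 37C. Luciferin product was read as luminescence.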
# [10] = target: Cytochrome P450 1A2 (Homo sapiens) (UniProt P05177); assay: Cytochrome P450 Family 1 Subfamily A Member 2 (CYP1A2) small molecule antagonists: luciferase reporter qHTS assay (AID 1671199); note: nearly all actives have a fitted effect of over 50% in size; note: potency is the fitted concentration of half-maximal effect
# Sequence of Cytochrome P450 1A2 (Homo sapiens) (P05177 whole entry, looked up): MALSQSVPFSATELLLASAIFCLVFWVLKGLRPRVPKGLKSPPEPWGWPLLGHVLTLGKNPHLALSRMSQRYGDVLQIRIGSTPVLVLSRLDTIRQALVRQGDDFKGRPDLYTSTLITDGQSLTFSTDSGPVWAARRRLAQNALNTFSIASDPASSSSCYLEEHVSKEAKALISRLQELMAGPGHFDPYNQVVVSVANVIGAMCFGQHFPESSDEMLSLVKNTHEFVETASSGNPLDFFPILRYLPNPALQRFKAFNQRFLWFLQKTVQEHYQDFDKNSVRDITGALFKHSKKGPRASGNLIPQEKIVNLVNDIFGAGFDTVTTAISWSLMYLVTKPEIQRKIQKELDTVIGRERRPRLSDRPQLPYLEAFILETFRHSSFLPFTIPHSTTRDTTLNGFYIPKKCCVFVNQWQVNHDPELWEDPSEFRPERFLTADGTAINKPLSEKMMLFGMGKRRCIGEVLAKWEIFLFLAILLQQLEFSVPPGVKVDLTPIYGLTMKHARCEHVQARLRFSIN
# Summary of the method: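 Enzymatic CYP1A2 assay, human, luminescent: 10 min compound–enzyme–substrate preincubation, 1 h NADPH-dependent turnover, 20 min detection step, room temperature throughout. Reduced light indicates lower CYP1A2 activity.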
# [11] = target: Voltage-gated inwardly rectifying potassium channel KCNH2 (Homo sapiens) (UniProt Q12809); assay: Human Ether-a-go-go-Related Gene (hERG) channel small molecule antagonists: fluorescence cell-based qHTS assay (AID 1671200); note: nearly all actives have a fitted effect of over 50% in size; note: potency is the fitted concentration of half-maximal effect
# Sequence of Voltage-gated inwardly rectifying potassium channel KCNH2 (Homo sapiens) (Q12809 whole entry, looked up): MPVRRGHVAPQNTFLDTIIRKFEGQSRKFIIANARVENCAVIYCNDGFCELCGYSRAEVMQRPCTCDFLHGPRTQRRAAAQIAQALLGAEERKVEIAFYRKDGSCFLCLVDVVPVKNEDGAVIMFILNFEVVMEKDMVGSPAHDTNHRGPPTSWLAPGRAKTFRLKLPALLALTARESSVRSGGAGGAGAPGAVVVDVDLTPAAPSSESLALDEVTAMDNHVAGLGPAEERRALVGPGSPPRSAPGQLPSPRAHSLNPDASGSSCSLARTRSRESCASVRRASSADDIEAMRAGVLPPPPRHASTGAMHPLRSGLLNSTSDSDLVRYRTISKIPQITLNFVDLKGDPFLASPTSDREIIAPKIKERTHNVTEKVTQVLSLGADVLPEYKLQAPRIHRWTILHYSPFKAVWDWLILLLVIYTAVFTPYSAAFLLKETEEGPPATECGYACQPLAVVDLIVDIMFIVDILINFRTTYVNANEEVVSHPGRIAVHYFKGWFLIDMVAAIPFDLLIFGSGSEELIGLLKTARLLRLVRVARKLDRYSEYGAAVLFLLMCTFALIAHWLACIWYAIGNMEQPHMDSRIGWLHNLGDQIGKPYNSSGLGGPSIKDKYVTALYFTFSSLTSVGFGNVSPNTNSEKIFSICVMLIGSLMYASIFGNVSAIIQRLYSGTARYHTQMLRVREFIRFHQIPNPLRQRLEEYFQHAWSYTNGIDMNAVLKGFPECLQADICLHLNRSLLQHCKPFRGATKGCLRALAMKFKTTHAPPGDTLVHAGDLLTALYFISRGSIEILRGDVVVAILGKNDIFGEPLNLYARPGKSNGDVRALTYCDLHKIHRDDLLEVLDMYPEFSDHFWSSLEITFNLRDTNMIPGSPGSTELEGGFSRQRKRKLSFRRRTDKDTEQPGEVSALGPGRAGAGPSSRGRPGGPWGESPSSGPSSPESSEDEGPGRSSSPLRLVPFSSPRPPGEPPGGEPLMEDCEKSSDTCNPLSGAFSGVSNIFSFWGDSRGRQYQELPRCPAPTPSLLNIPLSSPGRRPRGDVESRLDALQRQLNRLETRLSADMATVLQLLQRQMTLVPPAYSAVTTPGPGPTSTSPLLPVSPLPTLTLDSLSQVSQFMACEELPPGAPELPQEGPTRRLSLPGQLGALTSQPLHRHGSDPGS
# Summary of the method: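 Read-out: thallium influx as a surrogate for potassium, tracked as fluorescence (480 nm ex/540 nm em) every second for 2 min after Stimulus Buffer addition in dye-loaded hERG-U2OS cells.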
# [12] = target: Cytochrome P450 3A4 (Homo sapiens) (UniProt P08684); assay: Cytochrome P450 Family 3 Subfamily A Member 4 (CYP3A4) small molecule antagonists: luciferase reporter qHTS assay (AID 1671201); note: nearly all actives have a fitted effect of over 50% in size; note: potency is the fitted concentration of half-maximal effect
# Sequence of Cytochrome P450 3A4 (Homo sapiens) (P08684 whole entry, looked up): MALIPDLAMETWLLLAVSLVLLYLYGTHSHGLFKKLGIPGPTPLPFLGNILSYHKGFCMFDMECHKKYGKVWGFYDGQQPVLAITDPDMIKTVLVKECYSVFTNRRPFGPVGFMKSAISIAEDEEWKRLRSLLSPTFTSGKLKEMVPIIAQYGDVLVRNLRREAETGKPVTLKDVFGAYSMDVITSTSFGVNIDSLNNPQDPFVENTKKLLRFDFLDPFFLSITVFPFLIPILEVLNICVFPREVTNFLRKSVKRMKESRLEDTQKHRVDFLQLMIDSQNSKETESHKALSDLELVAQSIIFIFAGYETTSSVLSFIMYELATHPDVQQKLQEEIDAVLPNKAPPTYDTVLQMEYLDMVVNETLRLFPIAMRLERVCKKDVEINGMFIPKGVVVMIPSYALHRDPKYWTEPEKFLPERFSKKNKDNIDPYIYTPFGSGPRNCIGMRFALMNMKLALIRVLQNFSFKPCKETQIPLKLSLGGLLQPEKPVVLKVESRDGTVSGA
# Summary of the method: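 Luminescent readout (RLU) proportional to CYP3A4 activity, from luciferin generated off a proluciferin substrate. Enzyme–substrate mix plus compound 10 min at room temp, NADPH regeneration 1 h, detection reagent 20 min.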
# [13] = target: Nuclear receptor subfamily 1 group I member 2 (Rattus norvegicus) (UniProt Q9R1A7); assay: Rat pregnane X receptor (rPXR) activation by small molecules, qHTS assay (AID 1346983); conditions: rPXR luciferase reporter cells, One-Glo luminescence, 24 h; stronger effect = higher value; note: nearly all actives have a fitted effect of over 20% in size
# Sequence of Nuclear receptor subfamily 1 group I member 2 (Rattus norvegicus) (Q9R1A7 whole entry, looked up): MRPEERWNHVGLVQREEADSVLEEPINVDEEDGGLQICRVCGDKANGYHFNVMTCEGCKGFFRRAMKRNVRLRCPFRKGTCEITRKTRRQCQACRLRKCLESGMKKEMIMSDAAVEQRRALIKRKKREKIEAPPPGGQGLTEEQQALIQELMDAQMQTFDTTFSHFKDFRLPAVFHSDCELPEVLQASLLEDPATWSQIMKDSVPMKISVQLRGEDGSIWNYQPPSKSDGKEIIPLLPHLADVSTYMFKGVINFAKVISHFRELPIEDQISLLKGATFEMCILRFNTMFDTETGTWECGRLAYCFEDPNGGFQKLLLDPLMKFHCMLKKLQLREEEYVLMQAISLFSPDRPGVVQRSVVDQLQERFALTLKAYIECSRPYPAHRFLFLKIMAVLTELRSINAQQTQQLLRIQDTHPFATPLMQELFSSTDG
# Summary of the method: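 Cell-based rPXR luciferase reporter assay, 2,000 cells per well, rested 5hr at 37 C before compound addition in DMSO, then 24 hr at 37 C. One-Glo reagent was added and luminescence read after 30 min at room temperature.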
# [14] = target: Nuclear receptor subfamily 1 group I member 2 (Homo sapiens) (UniProt O75469); assay: CYP3A4 induction through human pregnane X receptor (PXR) by small molecules, qHTS assay (AID 1346984); note: nearly all actives have a fitted effect of over 40% in size
# Summary of the method: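 Readings come from a luciferase reporter: DPX-2 cells, which are HepG2 cotransfected with PXR and a CYP3A4-promoter construct, were exposed to test compounds for 24 h at 37C before One-Glo detection.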
# [15] = target: Nuclear receptor subfamily 1 group I member 2 (Homo sapiens) (UniProt O75469); assay: Human pregnane X receptor (PXR) activation by small molecules, qHTS assay (AID 1346985); note: nearly all actives have a fitted effect of over 40% in size
# Summary of the method: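 DPX-2 cells (HepG2 co-transfected with a PXR response element and a CYP3A4-promoter luciferase construct) were seeded at 2,000 per well, rested 5 hr at 37C, then exposed to DMSO-dissolved compounds for 24 hr. Activation was read as luciferase luminescence.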
SMILES,Potency [1],Potency [2],Potency [3],Potency [4],Potency [5],Potency [6],Potency [7],Potency [8],Potency [9],Potency [10],Potency [11],Potency [12],max activation [13],Potency [14],outcome [15]
CCCN(CCC)C(=O)SCC,inactive,inactive,inactive,inactive,inactive,inactive,inactive,inactive,inactive,inactive,inactive,inactive,,,
C1CCCNCC1,inactive,inactive,inactive,inactive,inactive,inactive,inactive,inactive,inactive,inactive,inactive,inactive,,,
COC(=O)OC,inactive,inactive,inactive,inactive,inactive,inactive,inactive,inactive,inactive,inactive,inactive,inactive,,,
C=C(C)CC(C)(C)C,inactive,inactive,inactive,inactive,inactive,inactive,,inactive,inactive,inactive,inactive,inactive,,,
NC(=O)c1ncn([C@@H]2O[C@H](CO)[C@@H](O)[C@H]2O)n1,inactive,inactive,inactive,inactive,inactive,9.1 µM (active) and inactive,,inactive,,inactive,inactive,inactive,,,
CC1(C)[C@@H](O[C@H]2O[C@H](C(=O)O)[C@@H](O)[C@H](O)[C@H]2O[C@@H]2O[C@H](C(=O)O)[C@@H](O)[C@H](O)[C@H]2O)CC[C@]2(C)[C@H]3C(=O)C=C4[C@@H]5C[C@@](C)(C(=O)O)CC[C@]5(C)CC[C@@]4(C)[C@]3(C)CC[C@@H]12,inactive,inactive,,inactive,inactive,inactive,inactive,inactive,inactive,inactive,inactive,inactive,-0.648% (inactive),inactive,inactive
COC(=O)/C=C\C(=O)OC,inactive,inactive,inactive,inactive,inactive,inactive,,inactive,inactive,inactive,inactive,inactive,,,
CCCCC(CC)COC(=O)c1ccc(C(=O)OCC(CC)CCCC)cc1 (stereo unspecified),inactive,inactive,inactive,inactive,inactive,inactive,inactive,inactive,inactive,,inactive,inactive,,,
CC[N+](CC)(CC(=O)Nc1c(C)cccc1C)Cc1ccccc1,inactive,inactive,inactive,inactive,inactive,,,39.9 µM (active) and inactive,,inactive,24.5 µM (active) and inactive,,,,
COc1cc(NC(=O)CC(C)=O)c(OC)cc1Cl,inactive,inactive,inactive,inactive,inactive,68.9 µM (active) and 24.3 µM (active),,40.1 µM (active) and 39.9 µM (active),40.1 µM (active) and 39.9 µM (active),3.57 µM (active) and 5.64 µM (active),inactive,14.2 µM (active) and 15.9 µM (active),,,
OB(O)O,inactive,inactive,,inactive,inactive,inactive,inactive,inactive,inactive,inactive,inactive,inactive,-0.586% (inactive),inactive,inactive
OCC(O)CS (stereo unspecified),inactive,inactive,,inactive,inactive,inactive,inactive,inactive,inactive,inactive,inactive,inactive,-1.93% (inactive),inactive,inactive
CCCOC(=O)NCCCN(C)C,inactive,inactive,inactive,inactive,inactive,inactive,,35.6 µM (active) and inactive,63.3 µM (active) and inactive,inactive,inactive,inactive,,,
CC(=O)c1nccs1,inactive,inactive,inactive,inactive,inactive,inactive,,26.1 µM (active) and inactive,32.8 µM (active) and inactive,,inactive,inactive,,,
C[n+]1ccn(CCO)c1,inactive,inactive,inactive,inactive,inactive,inactive,,inactive,inactive,inactive,inactive,inactive,,,
CC(=O)OC(C)(C)C1CC=C(C)CC1 (stereo unspecified),inactive,inactive,inactive,inactive,inactive,inactive,,35.6 µM (active),39.9 µM (active),inactive,inactive,inactive and 31.7 µM (active),,,
CC(CN1c2ccccc2Sc2ccccc21)N(C)C (stereo unspecified),44.7 µM (active) and 48.6 µM (active),inactive,61.1 µM (active),inactive,,19.3 µM (active) and inactive,,8.05 µM (active) and 10 µM (active) and 7.76 µM (active),,,22.1 µM (active) and 21.9 µM (active) and 21.3 µM (active),inactive,,,
N[C@@H](Cc1cc(I)c(Oc2ccc(O)c(I)c2)c(I)c1)C(=O)O,inactive,inactive,inactive,,inactive,inactive and 63.7 µM (active),inactive,inactive and 74 µM (active),,,inactive,,-2.4% (inactive),,
CC(=O)CC(=O)N(C)C,inactive,inactive,inactive,inactive,inactive,inactive,,inactive,inactive,inactive,inactive,inactive,,,
